# Measured values as given in the supplement of paper PMC8728848.
# About 410 targets per protein were measured; listed, in parts, are those with the strongest signals and a random draw of the rest.
# B1: Epa22 (Candida glabrata) (protein)
# chain: MGSSHHHHHHSSGLVPRGSHMKRALSSQNPFGYPIGCSPQSTNVIPGLTMELYSYPIVSGTPPNCYDASYVDPEYPRTGYLKRKMIGKSTGVTGSLNYKFSVEKACMVKYGNLPAGYNYNEPLTVSNFTMLLYGYFKPQTSGIHTFFVNADDLLYINFGAGNAFDCCKREDSKFKLGEYVAYDIWHVDSSKNKVSLNLEKDVYYPIRMFFNNIGKDSSLDLSFSVNGAVEHITDFSGYLYSVPDQPDACPAPIGYDTTCK
# B2: FaeGac (Escherichia coli) (protein)
# chain: WMTGDFNGSVDIGGSITADDYRQKWEWKVGTGLNGFGNVLNDLTNGGTKLTITVTGNKPILLGRTKEAFATPVTGGVDGIPHIAFTDYEGASVVLRNPDGETNKKGLAYFVLPMKNAEGTKVGSVKVNASYAGVLGRGGVTSADGELLSLFADGLSSIFYGGLPRGSELSAGSAAAERTKLFGSLSRNDILGQIQRVNANITSLVDVAGSYRENMEYTDGTVVSAAYALGIANGQTIEATFNQAVTTSTQWSAPLNVAITYY
# Key:
# Test in all cases: glycan array binding signal (z-score within array); higher = stronger binding
# Conditions in all cases: glycan notation: IUPAC condensed, linker removed
# [1] = target: Fuc(a1-2)Gal(b1-4)GlcNAc(b1-3)Gal(b1-4)GlcNAc(b1-2)Man(a1-3)[Fuc(a1-2)Gal(b1-4)GlcNAc(b1-3)Gal(b1-4)GlcNAc(b1-2)Man(a1-6)]Man(b1-4)GlcNAc(b1-4)GlcNAc
# Summary of the method: (§1)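 The Consortium for Functional Glycomics database supplied 3228 glycan arrays, of which those lacking an available protein sequence were dropped. The binding signal, a within-array Z-score, was averaged across arrays of the same protein sequence and across linkers. Negative scores can be read as non-binding.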
# [2] = target: Fuc(a1-2)Gal6S(b1-3)GlcNAc6S
# Summary of the method: as §1
# [3] = target: Fuc(a1-2)[Gal(a1-3)]Gal(b1-4)[Fuc(a1-3)]GlcNAc(b1-3)GalNAc
# Summary of the method: as §1
# [4] = target: Fuc(a1-2)[Gal(a1-4)]Gal(b1-4)GlcNAc
# Summary of the method: as §1
# [5] = target: Fuc(a1-2)[GalNAc(a1-3)]Gal(b1-4)GlcNAc(b1-3)Gal(b1-4)GlcNAc(b1-3)Gal(b1-4)GlcNAc
# Summary of the method: as §1
# [6] = target: Gal(a1-3)Gal(b1-3)GlcNAc(b1-6)GalNAc
# Summary of the method: as §1
# [7] = target: Gal(a1-3)Gal(b1-4)GlcNAc
# Summary of the method: as §1
# [8] = target: Gal(a1-3)Gal(b1-4)GlcNAc(b1-2)Man
# Summary of the method: as §1
# [9] = target: Gal(a1-4)GlcNAc
# Summary of the method: as §1
# [10] = target: Gal(a1-6)Glc
# Summary of the method: as §1
# [11] = target: Gal(b1-3)Gal
# Summary of the method: as §1
# [12] = target: Gal(b1-3)GalNAc(a1-3)[Fuc(a1-2)]Gal(b1-4)GlcNAc
# Summary of the method: as §1
# [13] = target: Gal(b1-3)GalNAc(b1-4)Gal(b1-4)Glc
# Summary of the method: as §1
# [14] = target: Gal(b1-3)GlcNAc(a1-6)Gal(b1-4)GlcNAc
# Summary of the method: as §1
# [15] = target: Gal(b1-3)GlcNAc(b1-3)Gal(b1-4)GlcNAc
# Summary of the method: as §1
# [16] = target: Gal(b1-3)GlcNAc(b1-3)Gal(b1-4)GlcNAc(b1-6)[Gal(b1-3)GlcNAc(b1-3)]Gal(b1-4)Glc
# Summary of the method: as §1
# [17] = target: Gal(b1-4)GlcNAc(b1-2)[Gal(b1-4)GlcNAc(b1-6)]Man(a1-6)[GlcNAc(b1-4)][Gal(b1-4)GlcNAc(b1-2)Man(a1-3)]Man(b1-4)GlcNAc(b1-4)GlcNAc
# Summary of the method: as §1
# [18] = target: Gal(b1-4)GlcNAc(b1-3)Gal(b1-4)GlcNAc(b1-2)Man(a1-3)[Gal(b1-4)GlcNAc(b1-3)Gal(b1-4)GlcNAc(b1-2)Man(a1-6)]Man(b1-4)GlcNAc(b1-4)GlcNAc
# Summary of the method: as §1
# [19] = target: Gal(b1-4)GlcNAc(b1-3)Gal(b1-4)GlcNAc(b1-3)Gal(b1-4)GlcNAc(b1-3)Gal(b1-4)GlcNAc(b1-3)Gal(b1-4)GlcNAc(b1-2)Man(a1-3)[Gal(b1-4)GlcNAc(b1-3)Gal(b1-4)GlcNAc(b1-3)Gal(b1-4)GlcNAc(b1-3)Gal(b1-4)GlcNAc(b1-3)Gal(b1-4)GlcNAc(b1-2)Man(a1-6)]Man(b1-4)GlcNAc(b1-4)[Fuc(a1-6)]GlcNAc
# Summary of the method: as §1
# [20] = target: Gal(b1-4)GlcNAc(b1-3)GalNAc
# Summary of the method: as §1
# [21] = target: Gal(b1-4)GlcNAc(b1-3)[GlcNAc(b1-6)]Gal(b1-4)GlcNAc
# Summary of the method: as §1
# [22] = target: Gal4S(b1-4)GlcNAc
# Summary of the method: as §1
# [23] = target: Gal6S(b1-3)GlcNAc6S
# Summary of the method: as §1
# [24] = target: Gal6S(b1-4)Glc6S
# Summary of the method: as §1
# [25] = target: Gal6S(b1-4)GlcNAc6S
# Summary of the method: as §1
# [26] = target: GalNAc(b1-3)Gal(a1-4)Gal(b1-4)GlcNAc(b1-3)Gal(b1-4)Glc
# Summary of the method: as §1
# [27] = target: GalNAc(b1-3)GalNAc
# Summary of the method: as §1
# [28] = target: GalNAc(b1-4)GlcNAc(b1-2)Man
# Summary of the method: as §1
# [29] = target: GlcA(b1-6)Gal
# Summary of the method: as §1
# [30] = target: GlcNAc(a1-4)Gal(b1-4)GlcNAc(b1-3)Gal(b1-4)GlcNAc
# Summary of the method: as §1
# [31] = target: Fuc(a1-2)Gal(b1-4)GlcNAc(b1-3)Gal(b1-4)GlcNAc
# Summary of the method: as §1
# [32] = target: Fuc(a1-2)Gal(b1-4)GlcNAc(b1-3)Gal(b1-4)GlcNAc(b1-3)Gal(b1-4)GlcNAc
# Summary of the method: as §1
# [33] = target: Fuc(a1-2)Gal(b1-4)[Fuc(a1-3)]GlcNAc(b1-3)Gal(b1-4)[Fuc(a1-3)]GlcNAc(b1-3)Gal(b1-4)[Fuc(a1-3)]GlcNAc
# Summary of the method: as §1
# [34] = target: Fuc(a1-2)[GalNAc(a1-3)]Gal(b1-4)GlcNAc
# Summary of the method: as §1
# [35] = target: Fuc(a1-3)GlcNAc
# Summary of the method: as §1
# [36] = target: Gal(a1-4)Gal(b1-4)Glc
# Summary of the method: as §1
# [37] = target: Gal(b1-2)Gal
# Summary of the method: as §1
# [38] = target: Gal(b1-3)GalNAc(b1-4)[Neu5Ac(a2-3)]Gal(b1-4)Glc
# Summary of the method: as §1
# [39] = target: Gal(b1-4)GlcNAc
# Summary of the method: as §1
# [40] = target: Gal(b1-4)GlcNAc(b1-3)Gal(b1-4)[Fuc(a1-3)]GlcNAc(b1-3)Gal(b1-4)[Fuc(a1-3)]GlcNAc
# Summary of the method: as §1
# [41] = target: Gal3S(b1-4)GlcNAc
# Summary of the method: as §1
# [42] = target: Gal3S6S(b1-4)GlcNAc6S
# Summary of the method: as §1
# [43] = target: Gal4S6S(b1-4)GlcNAc
# Summary of the method: as §1
# [44] = target: Glc(a1-4)Glc
# Summary of the method: as §1
# [45] = target: Glc(a1-6)Glc(a1-6)Glc
# Summary of the method: as §1
# [46] = target: Glc(b1-4)Glc
# Summary of the method: as §1
# [47] = target: Man(a1-2)Man(a1-2)Man(a1-6)[Man(a1-3)]Man
# Summary of the method: as §1
# [48] = target: Neu5Ac(a2-3)[GalNAc(b1-4)]Gal(b1-4)Glc
# Summary of the method: as §1
# [49] = target: Neu5Gc(a2-3)Gal(b1-4)Glc
# Summary of the method: as §1
binder,measurement,setting,value
B1,glycan array binding signal (z-score),[1],-0.382
same,glycan array binding signal (z-score),[2],5.1
same,glycan array binding signal (z-score),[3],-0.345
same,glycan array binding signal (z-score),[4],4.5
same,glycan array binding signal (z-score),[5],-0.366
same,glycan array binding signal (z-score),[6],3.74
same,glycan array binding signal (z-score),[7],5.2
same,glycan array binding signal (z-score),[8],4.75
same,glycan array binding signal (z-score),[9],5.91
same,glycan array binding signal (z-score),[10],6.63
same,glycan array binding signal (z-score),[11],1.3
same,glycan array binding signal (z-score),[12],-0.36
same,glycan array binding signal (z-score),[13],0.34
same,glycan array binding signal (z-score),[14],0.491
same,glycan array binding signal (z-score),[15],-0.148
same,glycan array binding signal (z-score),[16],-0.145
same,glycan array binding signal (z-score),[17],-0.288
same,glycan array binding signal (z-score),[18],0.073
same,glycan array binding signal (z-score),[19],-0.231
same,glycan array binding signal (z-score),[20],-0.023
same,glycan array binding signal (z-score),[21],-0.387
same,glycan array binding signal (z-score),[22],-0.182
same,glycan array binding signal (z-score),[23],5.95
same,glycan array binding signal (z-score),[24],4.93
same,glycan array binding signal (z-score),[25],4.56
same,glycan array binding signal (z-score),[26],-0.336
same,glycan array binding signal (z-score),[27],-0.424
same,glycan array binding signal (z-score),[28],-0.393
same,glycan array binding signal (z-score),[29],5.98
same,glycan array binding signal (z-score),[30],-0.413
B2,glycan array binding signal (z-score),[31],-0.23
same,glycan array binding signal (z-score),[32],-0.359
same,glycan array binding signal (z-score),[33],-0.161
same,glycan array binding signal (z-score),[34],-0.577
same,glycan array binding signal (z-score),[35],0.65
same,glycan array binding signal (z-score),[36],-0.179
same,glycan array binding signal (z-score),[37],0.274
same,glycan array binding signal (z-score),[38],-0.107
same,glycan array binding signal (z-score),[39],-0.506
same,glycan array binding signal (z-score),[40],0.771
same,glycan array binding signal (z-score),[41],0.384
same,glycan array binding signal (z-score),[42],-0.43
same,glycan array binding signal (z-score),[43],-0.495
same,glycan array binding signal (z-score),[24],0.68
same,glycan array binding signal (z-score),[44],10.9
same,glycan array binding signal (z-score),[45],6.96
same,glycan array binding signal (z-score),[46],2.95
same,glycan array binding signal (z-score),[47],2.13
same,glycan array binding signal (z-score),[48],0.008
same,glycan array binding signal (z-score),[49],-0.764
